Shown are actives, neighbours in structure and some others; about 2.2% of the full set was active somewhere.
IEC-6 tox – cytotoxicity in IEC-6 intestinal epithelial cells, primary screen, cytotoxicity control for KLF5 inhibitor project, cell-based, luminescence | actives 0.78% (n = 290,000) | AID 1825, 2009 | inhibition, % at 5 µM | IEC-6 cytotoxicity, luminescence viability; in the data active means inhibition above about 22%;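 further: 0% = plate median of test compound wells and 100% = cytotoxic reference compound wells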
BaF3 parental – parental Ba/F3 cell viability inhibition, counter-screen for JAK2V617F inhibitor project, murine pro-B, CellTiter-Glo luminescence; actives 1.1% (n = 220,000); inhibition, % at 5.6 µM; CellTiter-Glo ATP luminescence; AID 1486, 2009;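 active means inhibition above a per-campaign cutoff, the mean inhibition of all tested compounds plus 3 SD, cut at about 27% in these data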;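 further: 0% = DMSO wells and 100% = JAK Inhibitor I control wells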
aSyn UTR inh – MLPCN primary screen, SNCA 5' untranslated region; alpha-synuclein 5'UTR reporter, inhibitor activity; inhibition, % (tested at 7.5 µM); actives 0.82% (n = 300,000); in the data active means inhibition above about 60%;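 further: H4 neuroglioblastoma cells stably carrying SNCA 5'UTR luciferase fusion; 0% = DMSO wells and 100% = positive control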
Ba/F3 V617F tox – reduced viability of JAK2V617F-dependent Ba/F3 cells, primary screen, JAK2V617F inhibitor project, cell-based, Ba/F3 EpoR-JAK2V617F, luminescence | ATP luminescence | inhibition, % at 5.6 µM | actives 1.1% (n = 220,000);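 active means inhibition above the campaign mean plus 3 SD over all tested compounds, cut at about 24% in these data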;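 further: cytokine-independent growth of Ba/F3 cells driven by EpoR plus mutant JAK2; 0% = DMSO-treated cells and 100% = JAK inhibitor I control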
KLF5 inh – KLF5 expression inhibitors, primary screen, DLD-1 cells, luminescence; DLD-1 KLF5 promoter-luciferase reporter; inhibition, % at 5 µM; actives 0.23% (n = 290,000);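 active means inhibition above a per-plate limit of that plate's mean compound inhibition plus 3 SD, cut at about 60% in these data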;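 further: 0% = DMSO wells and 100% = LY294002 at 200 µM; higher means less KLF5 promoter-driven luciferase light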
APP transl inh – inhibitors of APP translation via 5'UTR reporter, primary screen, APP 5'UTR luciferase, SH-SY5Y cells. inhibition, % at 2 µM. SH-SY5Y APP 5'UTR-luciferase reporter, luminescence. actives 0.82% (n = 190,000);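 active means inhibition above a set limit, derived from the sample mean plus 3 SD, cut at about 45% in these data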
BaF3 parental 2 – parental Ba/F3 cell viability inhibition, counter-screen for JAK2V617F inhibitor project, murine pro-B, CellTiter-Glo luminescence; shares compounds with Ba/F3 V617F tox; cells kept alive by added IL-3; inhibition, % at 5.6 µM; actives 31% (n = 580); AID 1520, 2009;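 active means cell growth inhibition above the hit limit set in the earlier mutant JAK2 cell screen, cut at about 27% in these data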;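 further: plate controls were DMSO-treated cells for no effect and JAK Inhibitor I control wells for full effect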
JAK2V617F confrm – viability loss in Ba/F3 EpoR-JAK2V617F cells, confirmation, JAK2V617F inhibitor project, cell-based, luminescence, triplicate; shares compounds with Ba/F3 V617F tox; CellTiter-Glo luminescence; inhibition, % at 5.6 µM; actives 66% (n = 580); AID 1521, 2009;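 active means mean inhibition above the hit cutoff derived in the earlier primary screen, cut at about 25% in these data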;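 further: 0% = DMSO-treated cells and 100% = JAK inhibitor I control wells; higher means lower luminescence from reduced cell ATP and viability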
An asterisk follows results filed as active; . = no result shown.

SMILES	IEC-6 tox	BaF3 parental	aSyn UTR inh	Ba/F3 V617F tox	KLF5 inh	APP transl inh	BaF3 parental 2	JAK2V617F confrm
COc1cccc(/C=N/NC(=O)c2[nH]c(C)c(C(=O)N/N=C/c3cccc(OC)c3O)c2C)c1O	-7	5	49	42*	21	11	12	70*
COCCOC(=O)C1=C(C)N(c2ccccc2)C(=O)NC1c1cccc([N+](=O)[O-])c1 (stereo not given)	-2	12	15	34*	-16	-9	-3	9
C#CCSc1nnc(C)c(C)n1	.	.	-10	.	.	.	.	.
O=C(N/N=C/c1cc([N+](=O)[O-])ccc1O)c1cccc2cc[nH]c12	11	3	68*	34*	46	.	6	28*
O=C(OCn1ncc(Cl)c(Cl)c1=O)c1ccc(F)cc1	14	2	-22	32*	-19	97*	9	97*
O=C(Nc1nc(=O)c2ccccc2s1)c1ccccc1	1	15	-157	29*	0	-66	-3	-12
COc1cccc(NC(=O)COc2cc(O)c3c(c2)OC(C)(C)CC3=O)c1	8	.	-87	.	-58	.	.	.
CC(C)c1nc2oc3c(N(C)CCO)ncnc3c2c2c1CCC2	2	-2	11	-2	-16	.	.	.
O=C(OCn1ncc(Cl)c(Cl)c1=O)c1ccccc1Cl	89*	-7	50	26*	-10	87*	6	98*
COc1ccccc1N(C(=O)c1snc(C(N)=O)c1N)C(C(=O)NC1CCCCC1)c1cccc(OC)c1OC (stereo not given)	3	.	15	.	-13	.	.	.
Oc1ccc(Cl)cc1CNc1ccc(Br)cn1	-1	13	-142	27*	-162	-59	6	31*
O=C(O)CNC(=O)c1ccc(Oc2c(F)c(F)c(Oc3ccc(C(=O)NCC(=O)O)cc3)c(F)c2F)cc1	-3	.	11	.	-27	.	.	.
CC(=O)N/C(=N/c1nc(C)cc(C)n1)Nc1cccc(C)c1	0	.	16	.	-20	.	.	.
CCOc1ccc2nc(SCC(=O)NC(=O)C(C)C)sc2c1	-1	15	-26	51*	-44	7	-3	-3
COC(=O)CC1COc2ccccc2N1S(=O)(=O)c1ccc(Br)cc1 (stereo not given)	2	.	-9	.	0	.	.	.
NS(=O)(=O)c1ccc(NC(=O)COC(=O)/C(=C/c2cccs2)c2cccs2)cc1	-2	3	-18	1	-4	-9	.	.
COc1cccc(-c2cc(=O)c3cc(NC(=O)c4ccc(Cl)cc4)ccc3[nH]2)c1	4	10	-68	1	-10	78*	.	.
COc1ccccc1C1c2ccc3ccccc3c2Oc2ncn(CCN(C)C)c(=N)c21 (stereo not given)	15	.	-11	.	-14	.	.	.
O=C1N/C(=C\c2ccccc2)c2ccccc21	16	20	-52	38*	-9	-39	27	45*
Cc1cccc(OCC(=O)Nc2cc(C)ccc2O)c1	8	6	-37	37*	-40	1	5	67*
CC(C)(C)Cc1nnc(NC(=O)CSc2ccccc2)s1	1	.	-137	.	-67	.	.	.
COc1ccc(NS(=O)(=O)c2cc(NC(=O)c3ccco3)ccc2N2CCCCC2)cc1	2	3	2	2	11	3	.	.
COC(=O)C1=C(C)N(CCCC(=O)O)C(=O)NC1c1cccc(OC)c1 (stereo not given)	.	.	13	.	.	.	.	.
CCCCCCCCCCCC(=O)NC1CCS(=O)(=O)C1 (stereo not given)	1	0	13	70*	-24	11	-4	0
COc1ccc(N(Cc2cc3ccccc3[nH]c2=O)S(=O)(=O)c2ccc(C)cc2)cc1	-2	.	1	.	-57	.	.	.
SMILES	IEC-6 tox	BaF3 parental	aSyn UTR inh	Ba/F3 V617F tox	KLF5 inh	APP transl inh	BaF3 parental 2	JAK2V617F confrm
O=S(=O)(c1ccc2ccccc2c1)N1CCc2ccccc21	1	.	33	.	-21	.	.	.
Cc1cc(C(=O)Nc2cnc3ccccc3c2)ccc1[N+](=O)[O-]	7	1	-132	28*	-107	-204	-5	-7
CCCCCc1nc2c(c3c1CCCC3)CCCC2	-2	1	43	-4	-40	.	.	.
COc1ccc(C(=O)Nc2ccc3ccccc3c2)cc1OC	8	.	-176	.	-190	.	.	.
N=c1sc2ccccc2n1-c1ccccc1	1	10	27	3	-15	0	.	.
COc1cccc(C2(O)CCN(C(=O)c3cccs3)CC2)c1	-4	0	20	55*	-26	6	-1	-2
CCCNC(=O)NS(=O)(=O)c1ccc(Cl)cc1	0	5	-22	-3	-13	-14	.	.
CCOC(=O)N1CCN(c2c(F)cc3[nH]c(=S)[nH]c3c2Br)CC1	6	12	13	28*	-27	15	7	25*
N#CC1=C2SCC(O)(c3ccccc3)N2C(=O)CC1c1ccccc1F (stereo not given)	15	17	-18	27*	21	-3	20	25*
CCCCn1c(SCC(=O)c2ccc(O)c(O)c2)nc2ccsc2c1=O	-3	12	30	40*	-22	-14	32*	88*
COc1ccc(N(C)S(=O)(=O)c2cccc(C(=O)Nc3ccc(-n4cnnn4)cc3)c2)cc1	4	3	18	40*	5	1	0	26*
C(=N\Nc1nc2ccccc2[nH]1)/c1cccc2nccnc12	12	3	67*	50*	27	.	51*	63*
O=C(/C(=N/N=C/c1ccc(O)c(O)c1)c1ccccc1)c1ccccc1	-4	10	4	49*	-24	4	9	99*
O=C(Nc1cnn(Cc2ccc(Cl)cc2)c1)c1ccc([N+](=O)[O-])cc1	-3	2	22	-1	6	13	.	.
CCOC(=O)c1c(NC(=O)/C=C/C(=O)O)sc(C)c1-c1ccc(C(C)(C)C)cc1	0	17	-34	28*	-7	-5	16	43*
Cc1ccc2nc(SCC(=O)NC(=O)NCc3ccco3)[nH]c2c1	10	5	-3	0	22	-4	.	.
CSCc1cc(N(C)C)nc(SCc2ccc(Cl)c(Cl)c2)n1	-2	1	36	42*	26	-8	-3	1
O=C(Oc1cccc2c(O)cccc12)c1ccccc1	-10	12	3	24*	12	-11	12	67*
Cc1ccc(S(=O)(=O)N(C)C)cc1NC(=O)[C@H](Cc1ccccc1)N1C(=O)c2ccccc2C1=O	0	-2	7	-2	-16	11	.	.
